Test systems include NCI-H23 lung; NCI-H226 lung; NCI-H322M lung; HOP-62 NSCLC; NCI-H460 lung; HOP-92 NSCLC; NCI-H522 lung; A549/ATCC NSCLC; 786-0 renal; COLO 205 colon.
Holding throughout (test): NCI-60 one-dose screen, 48 h (100 = growth as untreated, 0 = no growth, -100 = all killed)
What all share (details): 10 µM unless noted

The values below come from PubChem BioAssay (NCI).

Structures are written as SMILES. Compounds without any hit were thinned out: in the full panel of roughly 83,000, 20% have a hit.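 Single-concentration screen, 48 h exposure, 96-well plates. Endpoint: percent growth. Below 10 = active.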 Unmarked numbers belong to inactive results. Activity calls are given as the source filed them.

Turning to `c1ccc2sc(SCCCn3ccnc3)nc2c1`, the growth in the test on NCI-H23 lung is 81.4%; in the test with NCI-H226 lung, 74.8%; in the test on NCI-H322M lung, 98.7%; in the test on HOP-62 NSCLC it was 99.7%; in the test on NCI-H460 lung, 97.8%; in the test on HOP-92 NSCLC, 78.9%. Besides, the growth was 50.4% with NCI-H522 lung, 74.9% with A549/ATCC NSCLC, 104% with 786-0 renal and 98.2% with COLO 205 colon.
Turning to `CCOC(=O)c1nc(Nc2cc(C)[nH]n2)c2ccccc2n1`, the growth with NCI-H23 lung is 95.1%; with NCI-H226 lung, 81%; in the test on NCI-H322M lung it was 90.7%; in the test with HOP-62 NSCLC it was 103%; with NCI-H460 lung it was 79.7%; in the test on HOP-92 NSCLC it was 86.3%. Besides, the growth is 92.2% with NCI-H522 lung, 96.5% in the test with A549/ATCC NSCLC, 82.6% in the test with 786-0 renal and 104% in the test on COLO 205 colon.
In the case of `O=C1Nc2ccccc2C12CC(c1ccc(Cl)cc1)=NN2` (stereo not given), the growth in the test on NCI-H23 lung is 101%; in the test with NCI-H226 lung, 86.6%; in the test on NCI-H322M lung, 110%; with HOP-62 NSCLC, 104%; in the test on NCI-H460 lung it was 97.9%; in the test with HOP-92 NSCLC it was 74.3%. Besides, the growth in the test on NCI-H522 lung is 90.1%; in the test with A549/ATCC NSCLC, 82.2%; with 786-0 renal it was 100%; with COLO 205 colon it was 108%.
For the molecule `CN(C)CC(=O)Nc1ccc(Cn2nnc3c2C(=O)c2nnn(Cc4ccc(NC(=O)CN(C)C)cc4)c2C3=O)cc1`, the growth is -31.7% (active) in the test on NCI-H23 lung; -56.2% (active) in the test on NCI-H226 lung; -52.6% (active) in the test with NCI-H322M lung; -67.4% (active) in the test with HOP-62 NSCLC; -3.43% (active) in the test on NCI-H460 lung; -53.8% (active) in the test on HOP-92 NSCLC. In addition, the growth was -67% (active) with NCI-H522 lung, -59.8% (active) in the test with A549/ATCC NSCLC, -76.4% (active) in the test with 786-0 renal and -80.4% (active) in the test on COLO 205 colon.
Consider `CCN(CC)CCCNc1cccc2c(SCc3ccccc3)ccnc12`, for which the growth was 69.3% with NCI-H23 lung; 89.8% in the test with NCI-H226 lung; 41.6% in the test with NCI-H322M lung; 94.8% with HOP-62 NSCLC; 72% with NCI-H460 lung; 26.2% in the test on HOP-92 NSCLC. The growth was 52% in the test with NCI-H522 lung, 63.7% in the test with A549/ATCC NSCLC, 72.7% in the test with 786-0 renal and 106% with COLO 205 colon.
For `CCCCCCCCOC(=O)CC[C@@H](C)[C@H]1CC[C@H]2[C@@H]3[C@H](OC(=O)CCN)C[C@@H]4C[C@H](OC(=O)CCN)CC[C@]4(C)[C@H]3C[C@H](OC(=O)CCN)[C@]12C`, the growth with NCI-H23 lung is 90.3%; in the test on NCI-H226 lung, 89.8%; with NCI-H322M lung it was 71.4%; in the test with HOP-62 NSCLC, 37.7%; with NCI-H460 lung it was 73.7%; in the test with HOP-92 NSCLC it was 40.7%. The growth is 10.8% with NCI-H522 lung, 81.3% with A549/ATCC NSCLC, 99.1% in the test with 786-0 renal and 66.4% in the test with COLO 205 colon.
`Oc1c(Cl)cc(Cl)cc1CNc1nccnn1`: the growth with NCI-H23 lung is 102%; with NCI-H226 lung it was 92%; with NCI-H322M lung, 99.3%; in the test with HOP-62 NSCLC, 103%; with NCI-H460 lung, 109%; with HOP-92 NSCLC it was 101%. Moreover, the growth in the test on NCI-H522 lung is 105%; in the test on A549/ATCC NSCLC it was 102%; with 786-0 renal, 111%; in the test on COLO 205 colon, 100%.
As for `COc1cc2nc3cc([N+](=O)[O-])ccc3c(NCCCNCC(C)(C)O)c2cc1OC`, the growth in the test with NCI-H23 lung is -47.4% (active); in the test on NCI-H226 lung it was -37.6% (active); with NCI-H322M lung, -24.8% (active); with HOP-62 NSCLC it was -53.3% (active); in the test on NCI-H460 lung, -48.5% (active); in the test on HOP-92 NSCLC, -53.9% (active). In addition, the growth was -56.7% (active) with NCI-H522 lung, -30.9% (active) in the test on A549/ATCC NSCLC, -61.6% (active) with 786-0 renal and -81.2% (active) in the test on COLO 205 colon.
Turning to `COc1ccc(C(=O)c2sc3nc4c(cc3c2N)CCCC4)cc1OC`, the growth with NCI-H23 lung is 39.3%; in the test with NCI-H226 lung it was 37.1%; with NCI-H322M lung, 86.8%; in the test on HOP-62 NSCLC, 38.5%; in the test on NCI-H460 lung, 13%; in the test on HOP-92 NSCLC, 67.3%. In addition, the growth with NCI-H522 lung was 12.6%; with A549/ATCC NSCLC, 41.4%; with 786-0 renal it was 66.1%; with COLO 205 colon it was 16.5%.
Turning to `Cc1ccc2c(c1)n([O-])c1cc(Cl)ccc1[n+]2=O`, the growth in the test on NCI-H23 lung was 97%; in the test with NCI-H226 lung it was 104%; in the test with NCI-H322M lung, 115%; in the test on HOP-62 NSCLC, 103%; with NCI-H460 lung, 114%; with HOP-92 NSCLC, 81.9%. The growth is 89.2% in the test with NCI-H522 lung, 98.9% in the test on A549/ATCC NSCLC, 91.3% with 786-0 renal and 108% in the test with COLO 205 colon.
With `COc1ccc(C2CC(=O)Nc3c2c(C)nn3-c2nc3ccccc3[nH]2)cc1` (stereo not given), the growth with NCI-H23 lung is 99.1%; in the test with NCI-H226 lung, 101%; with NCI-H322M lung it was 53.9%; in the test with HOP-62 NSCLC it was 116%; with NCI-H460 lung, 20.8%; in the test on HOP-92 NSCLC, 89.1%. Further, the growth in the test with NCI-H522 lung is 98.2%; in the test with A549/ATCC NSCLC, 97.4%; with 786-0 renal, 106%; with COLO 205 colon, 129%.
For `COc1ccc(C/C(C)=C(\c2ccc(Cl)cc2)c2ccc(OCCN3CCCCCC3)cc2)cc1`, the growth is 78.8% with NCI-H23 lung; 86.1% with NCI-H226 lung; 86.8% with NCI-H322M lung; 97.4% with HOP-62 NSCLC; 70.4% with NCI-H460 lung; 71.2% with HOP-92 NSCLC. The growth was 73.5% in the test with NCI-H522 lung, 87.9% in the test on A549/ATCC NSCLC, 86.3% in the test on 786-0 renal and 65.2% in the test with COLO 205 colon.
For the molecule `CCN(C(=O)CN1CCN(c2cc3c(cc2F)c(=O)c(C(=O)O)cn3CC)CC1)c1nc(-c2ccccc2)cs1`, the growth was 9.94% (active) in the test with NCI-H23 lung; 18.2% in the test with NCI-H226 lung; 17.7% in the test with NCI-H322M lung; 15.5% with HOP-62 NSCLC; 5.71% (active) in the test on NCI-H460 lung; -31.8% (active) in the test on HOP-92 NSCLC. Further, the growth in the test on NCI-H522 lung was -15.4% (active); in the test on A549/ATCC NSCLC it was 4.66% (active); with 786-0 renal it was 14.3%; in the test with COLO 205 colon, -51.9% (active).
Take `CCOC(=S)SCc1ccc(Cl)cc1`: the growth with NCI-H23 lung was 111%; in the test on NCI-H226 lung it was 101%; in the test with NCI-H322M lung, 102%; in the test with HOP-62 NSCLC it was 101%; in the test with NCI-H460 lung it was 110%; in the test with HOP-92 NSCLC, 49.3%. The growth is 87.2% in the test on NCI-H522 lung, 80.4% in the test on A549/ATCC NSCLC, 98% in the test with 786-0 renal and 145% in the test with COLO 205 colon.
